Screening results: PubChem, Broad Institute
Not all results are given here.
aSyn UTR act: Activators working through SNCA 5'UTR binding (MLPCN) | alpha-synuclein 5'UTR reporter, activators screen | activity score, % (tested at 7.5 µM), hits read low | 7.1% of 300,000 active | AID 1814; in the data active = activity score below about -60%
* hit, by the source's call.

SMILES	aSyn UTR act
CC(=O)c1ccc(N2CCN(c3ncccn3)CC2)cc1	-125.0*
O=C(NCCc1ccccc1)c1ccc2c(c1)OCCO2	105.8
Cc1nc(NC(=O)c2ccccc2)sc1Cc1ccc2c(c1)OCO2	-68.7*
O=C(Nc1cnn(Cc2c(Cl)cccc2Cl)c1)c1ccc([N+](=O)[O-])cc1	-64.6*
COC(=O)/C(=C/c1cccc([N+](=O)[O-])c1)NC(=O)c1ccc(OC)cc1	-216.3*
O=C(Nc1nccs1)c1ccc([N+](=O)[O-])cc1	-75.0*
COc1cccc(C(=O)Nc2cccc(OC(C)=O)c2)c1	-90.0*
COc1ccc(-n2c(O)c(/C=N/Nc3nc(C)cc(C)n3)c3ccccc3c2=O)cc1OC	119.9
CCN1C=CC(=C2C(=O)c3ccccc3C2=O)C=C1	96.1
O=C1CN(c2nc(-c3cccnc3)nc3scc(-c4ccccc4)c23)CCN1	-90.0*
O=C(Nc1cccc(Cl)c1)Nc1ccc(Br)cc1F	-114.6*
COc1ccc(C2=NN(CN3C(=O)C(=O)c4ccccc43)C(c3cccc([N+](=O)[O-])c3)C2)cc1 (stereo unspecified)	-70.3*
O=C(N/N=C/c1ccc([N+](=O)[O-])o1)c1cc2ccccc2o1	65.8
COc1cc2sc3ccc(C#CC4(O)CCCCC4)cc3c(=O)c2cc1OC	-136.6*
Cn1c(SCc2ccccc2F)nnc1-c1ccccn1	-123.3*
Cc1ccc(Cl)c(NC(=O)CCl)c1Cl	-86.9*
CCOCCCNC(=O)c1ccc2c(c1)N=C(CC)c1cc(Br)ccc1S2	88.0
Clc1ccc(-c2nnc(SCc3ccon3)o2)c(Cl)c1	-69.1*
O=C(N/N=C/c1ccc(Br)cc1)c1ccc(F)cc1	-78.1*
O=C(Nc1ccc(C(=O)Oc2ccccc2)c(O)c1)c1ccccc1	-66.2*
COc1ccc(N=Cc2c(O)c3ccccc3n2C(C)=O)cc1	-131.5*
CC(C)NC(=O)N1CCCN(c2nc3ccc(Cl)cc3s2)CC1	-62.1*
CCCNC(=O)c1ccc2c(=O)c(O)c(-c3ccc(OC)cc3)[nH]c2c1	87.6
Clc1ccccc1N=C1NN=C(c2cccs2)CS1	-160.1*
O=c1c(C=NCCN2CCNCC2)c(-c2ccccc2)[nH]n1-c1ccc([N+](=O)[O-])cc1	-93.9*
SMILES	aSyn UTR act
Cc1ccc(C)c(NC(=S)NC(NC(=O)Cc2cccc3ccccc23)C(Cl)(Cl)Cl)c1 (stereo unspecified)	111.7
CCc1n[nH]c(=S)n1/N=C/c1c(C)nn(-c2ccccc2)c1Cl	106.3
COc1cc(/C=C2\CC(C(C)(C)C)C/C(=C\c3cc(OC)c(OC)c(OC)c3)C2=O)cc(OC)c1OC (stereo unspecified)	79.8
O=C(N/N=C/C(Br)=C\c1ccccc1)c1cccs1	-318.5*
COc1ccccc1Oc1ccc(N/C=C/C(=O)c2ccco2)cc1	-199.1*
Cc1ccc(NC(=O)Nc2nnc(-c3ccccc3F)s2)cc1	-84.5*
Cc1ccc(O)c(C2=Nc3ccccc3C2(C)C)c1	-156.8*
CN(C)c1ccc(-c2nnc(-c3ccc(S(=O)(=O)C(F)F)cc3)o2)cc1	-62.8*
O=C(Nc1ccc(S(=O)(=O)NC2=NCCCCC2)cc1)c1ccc([N+](=O)[O-])s1	-65.5*
CCOn1c(=O)c(-c2cc3ccccc3o2)[n+]([O-])c2ccccc21	-116.8*
O=C(Nc1cc2c(cc1C(=O)O)OCCCO2)c1ccc(C(F)(F)F)cc1	-93.9*
COc1cccc2sc(N3CCN(C(=O)c4ccc([N+](=O)[O-])o4)CC3)nc12	-110.3*
COn1c(-c2ccc(Cl)cc2)nc2ncccc21	-106.6*
COc1ccc2c(c1)CC/C2=N\OC(=O)c1ccccc1OC	-65.1*
CN(c1ccc(C(=O)Nc2ccc3c(c2)OCCO3)cc1)S(C)(=O)=O	-149.4*
O=C(c1ccco1)N1CCN(c2ccc(Cl)c(Cl)c2)CC1	-121.4*
O=C1NC(c2ccc3c(c2)OCO3)Nc2ccccc21 (stereo unspecified)	-179.7*
Cc1c(O)c(=O)ccn1Cc1ccccc1	68.1
CCC(C)C(=O)Nc1nc2ccc(OC)cc2s1 (stereo unspecified)	-166.9*
Cc1nc(NC(C)C)c2cnn(CCc3ccccc3)c2n1	-133.3*
COC(=O)c1c(C)[nH]c(C(=O)CSc2ccc(Cl)cc2)c1C	-133.5*
CN(C)C(CNC(=O)c1ccc2ccccc2c1)c1ccco1 (stereo unspecified)	-61.9*
CCOc1ccc(N2C(=O)c3ccccc3C2O)cc1 (stereo unspecified)	-96.0*
CC(C)(C)c1csc(NC(=O)C2=COCCO2)n1	-107.1*
O=c1cc(-c2ccccc2)[nH]c2ccc(F)cc12	86.6
SMILES	aSyn UTR act
Cc1cc2oc(C(=O)Nc3nonc3C)c(C)c2cc1C	-174.6*
Cc1ccc(Cl)cc1Nc1nc(-c2sc(NC(=O)c3cccc(Cl)c3)nc2C)cs1	-200.9*
COc1cc(SC)ccc1C(=O)OCC(=O)N1CCCC1	-73.8*
CCOc1ccc(NC(=O)Nc2cccnc2)cc1	-141.4*
CC(=O)COc1ccc2c3c(c(=O)oc2c1C)CCCCC3	-120.2*
C=CCn1c(C)cc(C2=NNC(=NCc3ccccc3)SC2)c1C	-181.6*
c1coc(CSc2ncnc3c2oc2ccccc23)c1	-91.1*
N#Cc1ccc(OCc2noc(-c3ccsc3)n2)cc1	-80.9*
Cc1ccc(NC2=C(Cl)C(=O)c3ccccc3C2=O)cc1	60.2
Fc1ccc(/C=C\c2nccc3c2[nH]c2ccccc23)cc1	-139.3*
COc1ccc(C(=O)CSc2nnn(-c3cccc(NC(C)=O)c3)n2)cc1	-119.4*
Cc1ccc(C)c(-c2nnc(NC(=O)c3ccc([N+](=O)[O-])o3)o2)c1	-62.9*
